Over roughly 68,000 sequences, “fluorescence intensity (a.u.)” has its median near 9,100; the highest 2% begin near 16,000. The sample holds the highest values, similar sequences and a random draw of the others, so the mix is not that of the screen.

These results are taken from publication PMC7819943, “Rice protein-binding microarrays: a tool to detect cis-acting elements near promoter regions in rice”.

Chain of OsWRKY34 (Q0JBA9 entry or part of it): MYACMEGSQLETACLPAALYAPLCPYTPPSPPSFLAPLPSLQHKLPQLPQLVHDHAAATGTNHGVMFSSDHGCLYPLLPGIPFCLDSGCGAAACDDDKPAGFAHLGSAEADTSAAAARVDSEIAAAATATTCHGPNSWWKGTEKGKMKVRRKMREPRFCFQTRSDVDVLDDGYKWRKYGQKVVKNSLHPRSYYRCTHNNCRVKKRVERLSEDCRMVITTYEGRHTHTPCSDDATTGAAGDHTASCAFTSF

In the assay the target is OsWRKY34 (Oryza sativa, UniProt Q0JBA9 1-250). In words: protein-binding microarray (RPBM); PBS, 2% BSA, 51.3 ng/ul salmon testes DNA, 50 uM zinc acetate, 200 nM TF, 25 C, 1 h; high values mean tight binding. Conditions: protein: recombinant; tags: N-terminal polyhistidine and DsRed monomer fusion (pET32a); label: CyDye5-dUTP incorporated in the synthesized complementary strand; 3' TTTTT single-stranded linker to array surface; dsDNA, one strand shown. The gist of the method:
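Transcription factors, each fused N-terminally to a polyhistidine tag and DsRed, were expressed in E. coli BL21-CodonPlus and purified on Ni–NTA. A custom Agilent array was made double-stranded by primer extension with Cy5-dUTP and blocked with 2% BSA. It was incubated with 200 nM protein in PBS, 2% BSA, salmon testes DNA and 50 µM zinc acetate at 25 °C for 1 h, then washed. The binding signal is per-feature fluorescence intensity (arbitrary units) read on an Axon 4000B scanner.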
Regarding “GGTTTGTTTGGAGGCGCAATGTTTCTCACCCTGTCGTTCCCGGAGTCACCTAGTGCAG”, the binding signal was 12700 fluorescence intensity (a.u.).
The same measure for “CAGGATTGCTTGGAGATTCGTGCGGGGACGCGCGGGGTGACGGAGTCACCTAGTGCAG”: 9720 fluorescence intensity (a.u.).
The same measure for “TCGTTTGATGCGATTTCGGCGGCGATCACCACCACCACCACGGAGTCACCTAGTGCAG”: 8160 fluorescence intensity (a.u.); for “AGCCTACCAGCTGCACCGCAAATGCCGTGTACTGCTTTCTCGGAGTCACCTAGTGCAG”: 8340 fluorescence intensity (a.u.); for “ATTTATAGAGGTTGGGTGTGCATGTGTGGTGAGCATATTTCGGAGTCACCTAGTGCAG”: 8820 fluorescence intensity (a.u.).
The same measure for “TCCTTGTGCCCACTTCTAGCTAGCTTCCAAGTTCCAACCACGGAGTCACCTAGTGCAG”: 13700 fluorescence intensity (a.u.); for “CGGTTGCTCCTTTGCCTAATCACTCAATTCCAGTAACTTTCGGAGTCACCTAGTGCAG”: 8760 fluorescence intensity (a.u.).
On to “CGTTGACTTTTTAGTACATGTTTGACCATTCGTCTTATTCCGGAGTCACCTAGTGCAG”, for which the binding signal was 36100 fluorescence intensity (a.u.).
The same measure for “TGGTGTGTTTTTTGGGATGTTTCGGTAGGTATTTTGTGATCGGAGTCACCTAGTGCAG”: 12000 fluorescence intensity (a.u.).
Under “CGTTCCACCGCCGCGCCTCTTCCCCGCCCCGATCGGCTGCCGGAGTCACCTAGTGCAG” stands 8810 fluorescence intensity (a.u.).
The same measure for “TTCGGAGGCGGAGGCGGTGGTGGGCTTGGTGGAGGTGGCGCGGAGTCACCTAGTGCAG”: 9860 fluorescence intensity (a.u.); for “ACGTATTTGTGAGGGGATTTGGTACCATTACATCTGTTTTCGGAGTCACCTAGTGCAG”: 8192 fluorescence intensity (a.u.).
Turning to “CTCTGCTCAGTGCTGCTCACTGCCTCACTCACACTGTCACCGGAGTCACCTAGTGCAG”, the binding signal is 11000 fluorescence intensity (a.u.).
The same measure for “CTTTCGCGTTTTCCTTGGGTTTGACAATGGGCTACATTGCCGGAGTCACCTAGTGCAG”: 9400 fluorescence intensity (a.u.); for “AATCTACACTAATTCTTCTGGTCTACACATTAAGTTATGACGGAGTCACCTAGTGCAG”: 8670 fluorescence intensity (a.u.); for “GGGCGCGATGGGTTGGGGTGTGTTTCCGTGGATTGATGACCGGAGTCACCTAGTGCAG”: 21100 fluorescence intensity (a.u.).
In the case of “TCATTTCTGTGTGTGTTTTGGAGGTGGGTGAGGGTCTGTTCGGAGTCACCTAGTGCAG”, the binding signal was 9920 fluorescence intensity (a.u.).
The same measure for “GGTGTCTTGATTGATATGATTTAAATTATTCTTGGTCTTGCGGAGTCACCTAGTGCAG”: 9570 fluorescence intensity (a.u.).
Under “TAGCTCACATCGTTTTACGTATCTTCCCAATCTCCTGATCCGGAGTCACCTAGTGCAG” stands 8950 fluorescence intensity (a.u.); under “TACATTGTTAGTACTGTTTGGTGTAACTATTTTTTTATAACGGAGTCACCTAGTGCAG”, 8180 fluorescence intensity (a.u.); under “GACACACGATTTCTTAAGGCTCATACTTTATGCTTGTCTACGGAGTCACCTAGTGCAG”, 11300 fluorescence intensity (a.u.).
Under “CGCAAGGGAGAATAGGGGTGTTGAGAGGAGGGGCGACAGGCGGAGTCACCTAGTGCAG” stands 8240 fluorescence intensity (a.u.); under “AGGGCGGTGGGGCGGCAAGGGACCAGATGGTGGGGCGGCACGGAGTCACCTAGTGCAG”, 11100 fluorescence intensity (a.u.).
Take “GCCGTCGCCGTCGCCGTCCTCCTCGTTGTCGTTGTCGTCGCGGAGTCACCTAGTGCAG”: the binding signal is 9000 fluorescence intensity (a.u.).
On to “ATCTTATGGTGTATTTTTTTTTTCTCCGGTGCAGGTTGGTCGGAGTCACCTAGTGCAG”, for which the binding signal is 8260 fluorescence intensity (a.u.).
Under “CTTGCTGTTACGCACCACATTGATTTACTTTCTTTTTCTTCGGAGTCACCTAGTGCAG” stands 11600 fluorescence intensity (a.u.); under “CTATGTTCATCCTCGTGTCATATTGTGTTCATCTTCATACCGGAGTCACCTAGTGCAG”, 11600 fluorescence intensity (a.u.); under “GAAGCCCACCCAATTCGATTTTTTGGGCCGCCCCACCTTTCGGAGTCACCTAGTGCAG”, 8790 fluorescence intensity (a.u.).
Under “ATCATCCCATCCCATCTCATCCGTCCATCCGCCAACTCATCGGAGTCACCTAGTGCAG” stands 12300 fluorescence intensity (a.u.); under “CTTCTGCTTGGTGTGTTGTGTGTTTTACCTTGAGTTATCTCGGAGTCACCTAGTGCAG”, 8480 fluorescence intensity (a.u.); under “AATGTTTGACACCGTTGATTTTTTTAGCACATGTTTCACCCGGAGTCACCTAGTGCAG”, 8960 fluorescence intensity (a.u.).
Under “AAATGTATTTATTTTTTTTCTACTCCCTCCGCCCCTTAATCGGAGTCACCTAGTGCAG” stands 8590 fluorescence intensity (a.u.).
Consider “TGGGGTCATGTTTGTACTTTGGCAACTGGTCGACTTCATACGGAGTCACCTAGTGCAG”, for which the binding signal is 18400 fluorescence intensity (a.u.).
The same measure for “GTCGTCGCCTGCCTCTTCGTCGCCGCTCTCGTCTCCGCTCCGGAGTCACCTAGTGCAG”: 9880 fluorescence intensity (a.u.); for “TGGGGTGGGTGCCCGGAGCTTTGATGCGCGTGGCCGCCGGCGGAGTCACCTAGTGCAG”: 12400 fluorescence intensity (a.u.).
For the sequence “GGGCTGGTTTGGCTTGGCTGTTACAAAGACAAAGAATGACCGGAGTCACCTAGTGCAG”, the binding signal was 16800 fluorescence intensity (a.u.).
As to “CGTTGACTTTTTAGTACGTGTTTGACCATTCGTCTTATTCCGGAGTCACCTAGTGCAG”, the binding signal is 30200 fluorescence intensity (a.u.).
The same measure for “GCTTGCCAACTTGTCCCAAATTTCCTTCGGCGTTTTTTCACGGAGTCACCTAGTGCAG”: 10800 fluorescence intensity (a.u.); for “ACTCTTATTGTCTTCACGTTGTCTTATCAGCCACGATCAACGGAGTCACCTAGTGCAG”: 17900 fluorescence intensity (a.u.).
In the case of “CCGCCATGTGGGCCCCACCTCGCCGCCTCCGCTCCACTCTCGGAGTCACCTAGTGCAG”, the binding signal is 13600 fluorescence intensity (a.u.).
Consider “AGTTTCAGTAGCCTCGCCGATCGACTTGCCACACCGCCGTCGGAGTCACCTAGTGCAG”, for which the binding signal is 9260 fluorescence intensity (a.u.).
Under “CAAACAGAGCACACCTTTTTCCAGGACATTTGTCAATATTCGGAGTCACCTAGTGCAG” stands 9180 fluorescence intensity (a.u.).
Under “TTTTCTCATATGTTTGACCATTCGTCTTATTCAAAAAATTCGGAGTCACCTAGTGCAG” stands 9000 fluorescence intensity (a.u.).
The same measure for “TACTCTCTCTGTCCCCTTTTGTTTTTTTTCCTGTATACTGCGGAGTCACCTAGTGCAG”: 8690 fluorescence intensity (a.u.).
Regarding “CGCCGAGGGGAGGGGAGGGGAGGTTGCCATTGTTGTCCATCGGAGTCACCTAGTGCAG”, the binding signal is 22000 fluorescence intensity (a.u.).
With “GGAGGAGGGGCGGCGGAGCGGGTGGTGGGGAGGCGACATGCGGAGTCACCTAGTGCAG”, the binding signal was 17900 fluorescence intensity (a.u.).
